PubChem BioAssay (Tox21)
Inconclusive results are not listed. The source made the active and inactive calls. Unless noted, calls come from the whole dose curve; as a rule, active = well fitted curve in the direction sought with a large enough effect in the repeat runs; inconclusive = weak or mixed curves; inactive = no such curve, though single readings can be large; an effect the other way counts as inactive or inconclusive.

Experiments:
[1] = biological target: Thyrotropin receptor (Homo sapiens) (UniProt P16473); assay: qHTS assay to identify small molecule agonists of the thyroid stimulating hormone receptor (TSHR) signaling pathway (AID 1224843; calls by dose curve; note: nearly all actives have a fitted effect of over 45% in size)
Chain of Thyrotropin receptor (Homo sapiens) (P16473 whole entry, looked up): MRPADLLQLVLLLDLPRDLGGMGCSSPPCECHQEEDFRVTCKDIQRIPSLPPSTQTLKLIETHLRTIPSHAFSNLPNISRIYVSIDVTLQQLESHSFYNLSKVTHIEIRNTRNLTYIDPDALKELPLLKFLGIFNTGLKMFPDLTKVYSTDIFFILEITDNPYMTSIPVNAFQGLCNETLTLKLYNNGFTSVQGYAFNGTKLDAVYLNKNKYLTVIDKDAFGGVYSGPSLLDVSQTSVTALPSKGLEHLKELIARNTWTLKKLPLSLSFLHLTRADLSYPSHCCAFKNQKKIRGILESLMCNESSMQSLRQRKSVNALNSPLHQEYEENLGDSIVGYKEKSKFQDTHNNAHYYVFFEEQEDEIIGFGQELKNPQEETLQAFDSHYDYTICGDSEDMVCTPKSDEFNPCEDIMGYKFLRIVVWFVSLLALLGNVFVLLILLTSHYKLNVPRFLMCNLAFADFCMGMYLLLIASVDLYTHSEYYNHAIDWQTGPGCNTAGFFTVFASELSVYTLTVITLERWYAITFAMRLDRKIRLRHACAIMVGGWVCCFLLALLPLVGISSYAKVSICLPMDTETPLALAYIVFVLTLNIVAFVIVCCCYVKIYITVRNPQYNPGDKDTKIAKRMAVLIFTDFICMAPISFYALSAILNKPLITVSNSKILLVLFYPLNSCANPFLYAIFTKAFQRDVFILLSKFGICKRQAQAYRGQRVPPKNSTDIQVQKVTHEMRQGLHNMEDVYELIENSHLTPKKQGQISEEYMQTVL
Summary of the method: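 Steps: seed 800 TSHR-HEK293 cells per well; add test compound and hold 30 min at ambient temperature; dispense cAMP-d2 then anti-cAMP cryptate; incubate 1 h at ambient; measure fluorescence intensity.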

[2] = qHTS assay to identify small molecule agonists of the hypoxia (HIF-1) signaling pathway - cell viability counter screen (AID 1224844; calls by dose curve; note: nearly all actives have a fitted effect of over 50% in size)
Summary of the method: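 Luminescent ATP content (CellTiter-Glo, 30 min, room temperature) served as the viability measure in HRE-bla ME-180 cells exposed to compounds for 17 hrs in low-serum medium (0.5% dialyzed FBS).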

[3] = qHTS assay to identify small molecule agonists of H2AX (AID 1224845; active = well fitted activation curve with a large enough effect in the signal ratio in the repeat runs, not every such curve was filed as active; the % refers to the signal ratio)
Summary of the method: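 Wild-type CHO-K1 cells, plated overnight, exposed 3hr at 37C to 15 concentrations (0.76% DMSO final). Lysed, then HTRF anti-pH2AX (S139) cryptate and anti-H2AX-d2 antibodies, 24 hr room temperature; 665/620 nm emission read.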

[4] = qHTS assay to identify small molecule agonists of the hypoxia (HIF-1) signaling pathway (AID 1224846; active = well fitted activation curve with a large enough effect in the signal ratio in the repeat runs, not every such curve was filed as active; the % refers to the signal ratio)
Summary of the method: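 Measured by blue/green FRET after loading CCF4-AM: beta-lactamase expressed from a hypoxia response element in ME-180 cells. Test agents were delivered in DMSO and left 17 hrs; cells had been plated 5 hrs earlier in low-serum (0.5% dialyzed FBS) medium.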

[5] = qHTS assay to identify small molecule agonists of H2AX - cell viability counter screen (AID 1224847; calls by dose curve; note: top concentration of the series differs between compounds; nearly all actives have a fitted effect of over 30% in size)
Summary of the method: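 For this counter screen, overnight-attached CHO-K1 cells received test compounds (15 concentrations, 0.76% DMSO final); 3 hr later at 37C, CellTiter-Glo reagent was added and luminescence recorded after 30 min at room temperature.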

[6] = qHTS assay to identify small molecule antagonists of the estrogen related receptor (ERR) signaling pathway from Tox21 library (AID 1224848); note: nearly all actives have a fitted effect of over 50% in size
Summary of the method: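 Luminescent reporter read-out (ONE-Glo) from NTP's ERR cell line after 18 h treatment at 37 C with DMSO-dissolved Tox21 compounds; cells pre-plated 6 h beforehand at 2,000 per well.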

[7] = qHTS assay to identify small molecule agonists of the estrogen related receptor (ERR) signaling pathway from Tox21 library (AID 1224849; calls by dose curve; note: nearly all actives have a fitted effect of over 15% in size); settings: ERR reporter cell line, ONE-Glo luciferase, 18 h; at 92.4 µM (top of the series) unless noted
Summary of the method: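 We plated ERR reporter cells, waited 6 h, added compounds in DMSO by pin tool and incubated them 18 h at 37 C. ONE-Glo was then added and luminescence read after 30 min.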

[8] = qHTS RealTime-Glo MT Cell Viability Assay in HepG2 cells - 24 hour (AID 1224867); note: nearly all actives have a fitted effect of over 50% in size
Summary of the method: (§1)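 HepG2 suspension premixed with RealTime-Glo reagents is plated at 600 cells per well and left 5 h at 37 C/5% CO2. Compounds in DMSO then go in, and bioluminescence reflecting viable cell number is recorded over 40 h.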

[9] = qHTS RealTime-Glo MT Cell Viability Assay in HEK293 cells - 32 hour (AID 1224868); note: top concentration of the series differs between compounds; nearly all actives have a fitted effect of over 50% in size
Summary of the method: (§2)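 Reads taken at 0, 8, 16, 24, 32 and 40 h from the same wells. HEK293 cells (600/well) carried RealTime-Glo reagents from seeding, with compound added after a 5 h settle at 37 C.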

[10] = A CellTox Green Cytotoxicity Assay to monitor cytotoxicity in HEK293 cells - 0 hour (AID 1224869); note: nearly all actives have a fitted effect of over 50% in size
Summary of the method: (§3)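 Each value comes from one timepoint of a single continuous run in which HEK293 cells with CellTox Green were exposed to compound for up to 40 h at 37 C, dye fluorescence rising with cell death.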

[11] = qHTS RealTime-Glo MT Cell Viability Assay in HepG2 cells - 40 hour (AID 1224870); note: nearly all actives have a fitted effect of over 50% in size
Summary of the method: (§4)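 HepG2 cells (600/well) mixed with RealTime-Glo MT reagent, settled 5 h at 37 C/5% CO2 before compound addition. Nonlytic NanoLuc luminescence from viable-cell prosubstrate reduction read repeatedly during 40 h treatment at 37 C.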

[12] = A CellTox Green Cytotoxicity Assay to monitor cytotoxicity in HEK293 cells - 40 hour (AID 1224871); note: nearly all actives have a fitted effect of over 45% in size
Summary of the method: as §3

[13] = qHTS RealTime-Glo MT Cell Viability Assay in HEK293 cells - 16 hour (AID 1224872)
Summary of the method: as §2

[14] = qHTS RealTime-Glo MT Cell Viability Assay in HepG2 cells - 8 hour (AID 1224873); note: nearly all actives have a fitted effect of over 55% in size
Summary of the method: as §4

[15] = qHTS RealTime-Glo MT Cell Viability Assay in HEK293 cells - 40 hour (AID 1224874); settings: RealTime-Glo luminescence; max response: active compounds read low; note: nearly all actives have a fitted effect of over 50% in size
Summary of the method: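 qHTS format; HEK293 cells with NanoLuc/prosubstrate reagent, 37 C/5% CO2 for 5 h pre-dosing; compounds 23 nL in DMSO; luminescence at each time point reflects viable cells.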

[16] = A CellTox Green Cytotoxicity Assay to monitor cytotoxicity in HEK293 cells - 24 hour (AID 1224875); note: nearly all actives have a fitted effect of over 45% in size
Summary of the method: as §3

[17] = A CellTox Green Cytotoxicity Assay to monitor cytotoxicity in HepG2 cells - 16 hour (AID 1224876); note: nearly all actives have a fitted effect of over 45% in size
Summary of the method: (§5)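 Continuous culture of HepG2 cells with a membrane-impermeant DNA dye; rising fluorescence marks dead cells. Compound exposure lasted up to 40 h at 37 C, with reads every 8 h from 0 h.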

[18] = qHTS RealTime-Glo MT Cell Viability Assay in HepG2 cells - 32 hour (AID 1224877); note: nearly all actives have a fitted effect of over 55% in size
Summary of the method: as §1

[19] = A CellTox Green Cytotoxicity Assay to monitor cytotoxicity in HepG2 cells - 24 hour (AID 1224878); note: nearly all actives have a fitted effect of over 45% in size
Summary of the method: as §5

[20] = A CellTox Green Cytotoxicity Assay to monitor cytotoxicity in HepG2 cells - 40 hour (AID 1224879); note: nearly all actives have a fitted effect of over 40% in size
Summary of the method: as §5
% is set by controls: 0 for no effect and ±100 for the full control effect.

O=C(O)CNc1ccccc1
inactive: Potency [1] | Potency [2] | Potency [3] | outcome [4] | Potency [5] | Potency [6] | activity change, positive = activation [7] 8.78% | outcome [8] | Potency [9] | Potency [10] | Potency [11] | Potency [12] | Potency [13] | outcome [14] | max response [15] 5.54% | Potency [16] | Potency [17] | Potency [18] | Potency [19] | Potency [20]

CCCCCCCCCCCCN1CCOCC1
inactive: Potency [1] | Potency [2] | Potency [3] | outcome [4] | Potency [5] | Potency [6] | activity change, positive = activation [7] -8.24% | outcome [8] | Potency [9] | Potency [10] | Potency [11] | Potency [12] | Potency [13] | outcome [14] | max response [15] 4.57% | Potency [16] | Potency [17] | Potency [18] | Potency [19] | Potency [20]

CC(=O)OCC(=O)[C@@]1(O)CC[C@H]2[C@@H]3CCC4=CC(=O)C=C[C@]4(C)[C@@]3(F)[C@@H](O)C[C@@]21C
inactive: Potency [1] | Potency [2] | Potency [3] | outcome [4] | Potency [5] | outcome [8] | Potency [9] | Potency [10] | Potency [11] | Potency [12] | Potency [13] | outcome [14] | max response [15] -21.2% | Potency [16] | Potency [17] | Potency [18] | Potency [19] | Potency [20]

COc1ccc(/C=C/S(=O)(=O)NC(=O)c2ccc(C)cc2Cl)cc1
inactive: Potency [1] | Potency [2] | Potency [3] | outcome [4] | Potency [5] | outcome [8] | Potency [9] | Potency [10] | Potency [11] | Potency [12] | Potency [13] | outcome [14] | max response [15] -7.95% | Potency [16] | Potency [17] | Potency [18] | Potency [19] | Potency [20]

COc1ccc(/C(C)=C/C(=O)O)c(OC)c1
inactive: Potency [1] | Potency [2] | Potency [3] | outcome [4] | Potency [5] | Potency [6] | activity change, positive = activation [7] 8.11% [at 42.5 µM] | outcome [8] | Potency [9] | Potency [10] | Potency [11] | Potency [12] | Potency [13] | outcome [14] | max response [15] 6.45% | Potency [16] | Potency [17] | Potency [18] | Potency [20]

CC(C(=O)O)c1ccc2c(c1)Cc1cccnc1O2 (configuration not stated)
inactive: Potency [1] | Potency [2] | Potency [3] | outcome [4] | Potency [5] | outcome [8] | Potency [9] | Potency [10] | Potency [11] | Potency [12] | Potency [13] | outcome [14] | max response [15] 1.21% | Potency [16] | Potency [17] | Potency [18] | Potency [19] | Potency [20]

CC(C)Oc1ccccc1O
inactive: Potency [1] | Potency [2] | Potency [3] | outcome [4] | Potency [5] | Potency [6] | outcome [8] | Potency [9] | Potency [10] | Potency [11] | Potency [12] | Potency [13] | outcome [14] | max response [15] 2.84% | Potency [16] | Potency [17] | Potency [18] | Potency [19] | Potency [20]
